Counter-ions that a name gives are not always drawn.
test system: Klebsiella aerogenes DSM 30053; assay: fold change of Histamine concentration vs plate DMSO controls (fold change (ratio)); higher = more amine produced, active = hit call of the paper (significant change in both replicates, either direction); conditions: incubation time: 27 h, anaerobic, 37 °C
In short: (§1)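 In 80 µL wells, cultures of four gut bacterial strains in mGAM started at OD 0.1 before a 1:1 dilution and grew anaerobically at 37 °C for 27 h. Compounds were added to 20 µM final, except sweeteners at 50 µM final. After extraction of whole cultures with cold acetonitrile/methanol plus 0.1% formic acid and centrifugation, amines were measured by LC–triple-quadrupole MS in dynamic MRM mode against external calibration curves, with within-batch drift correction. Values give fold change over DMSO controls on the same plate, averaged across 2 biological replicates.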

Row | SMILES | fold change of Histamine concentration
1 | COC(=O)[C@@H]1[C@H]2C[C@H]3c4[nH]c5ccccc5c4CCN3C[C@@H]2CC[C@@H]1O [Yohimbine hydrochloride] (20 µM) | 0.982 (inactive)
2 | CC(=O)N1CCN(c2ccc(OCC3COC(Cn4ccnc4)(c4ccc(Cl)cc4Cl)O3)cc2)CC1 (stereo not given) [Ketoconazole] (20 µM) | 0.927 (inactive)
3 | CN1C(C(=O)Nc2ccccn2)=C(O)c2ccccc2S1(=O)=O [Piroxicam] (20 µM) | 0.953 (inactive)
4 | NS(=O)(=O)c1cc2c(cc1Cl)NC(Cc1ccccc1)NS2(=O)=O (stereo not given) [Benzylhydrochlorothiazide] (20 µM) | 0.96 (inactive)
5 | Cc1cc2c(cc1S(N)(=O)=O)S(=O)(=O)CCC2 [Meticrane] (20 µM) | 1.05 (inactive)
6 | OC[C@@H](O)[C@@H](O)[C@@H](O)[C@@H](O)CO [Allitol] (50 µM) | 0.908 (inactive)
7 | Cc1c(N(C)C)c(=O)n(-c2ccccc2)n1C [Amidopyrine] (20 µM) | 0.997 (inactive)

test system: Clostridium sporogenes DSM 1664; assay: fold change of Tryptamine concentration vs plate DMSO controls (fold change (ratio)); higher = more amine produced, active = hit call of the paper (significant change in both replicates, either direction); conditions: incubation time: 27 h, anaerobic, 37 °C
In short: as §1

Row | SMILES | fold change of Tryptamine concentration
8 | Oc1c(Cl)cc(Cl)c2cccnc12 [Chloroxine] (20 µM) | 1.02 (inactive)
9 | O=C1NCCN1CCN1CCC(c2cn(-c3ccc(F)cc3)c3ccc(Cl)cc23)CC1 [Sertindole] (20 µM) | 0.952 (inactive)
10 | CCSc1ccc2c(c1)N(CCCN1CCN(C)CC1)c1ccccc1S2 [Thiethylperazine maleate] (20 µM) | 0.971 (inactive)
11 | Cc1ccsc1/C=C/C1=NCCCN1C [Morantel tartrate] (20 µM) | 0.936 (inactive)
12 | COc1cc(C)nc(-n2nc(C)cc2OC)n1 [Epirizole] (20 µM) | 1.04 (inactive)
13 | CCC1(c2ccccc2)NC(=O)N(C)C1=O (stereo not given) [Mephenytoin] (20 µM) | 1.09 (inactive)
14 | CCCCCCCC/C=C\CCCCCCCCCCCC(=O)O [Erucic acid] (20 µM) | 1.1 (inactive)
15 | C#CCN(C)CCCOc1ccc(Cl)cc1Cl [Clorgyline hydrochloride] (20 µM) | 0.96 (inactive)
16 | CC1=NN(c2ccccc2)C(=O)C1 [Edaravone] (20 µM) | 0.939 (inactive)
17 | CC(=O)N[C@H]1[C@H]([C@H](O)[C@H](O)CO)OC(C(=O)O)=C[C@@H]1NC(=N)N [Zanamivir] (20 µM) | 1 (inactive)
18 | Cc1ccc(S(=O)(=O)NC(=O)NN2CCCCCC2)cc1 [Tolazamide] (20 µM) | 1.02 (inactive)
19 | CN1CCN(C2=Nc3cc(Cl)ccc3Nc3ccccc32)CC1 [Clozapine] (20 µM) | 1.02 (inactive)
20 | CCCNC(C)(C)C(=O)Nc1ccccc1C [Quatacaine] (20 µM) | 1.01 (inactive)
21 | CN(C)c1cc(NC(=O)CNC(C)(C)C)c(O)c2c1C[C@H]1C[C@H]3[C@H](N(C)C)C(=O)C(C(N)=O)=C(O)[C@@]3(O)C(=O)C1=C2O [Tigecycline] (20 µM) | 0.964 (inactive)
22 | CCOC(=O)[N-]c1c[n+](N2CCOCC2)no1 [Molsidomine] (20 µM) | 1.19 (inactive)
23 | CCN(CC)CCOC(=O)C(Cc1cccc2ccccc12)CC1CCCO1 (stereo not given) [Nafronyl oxalate] (20 µM) | 0.969 (inactive)
24 | CCN(CC)CCOC(=O)C1(C2CCCCC2)CCCCC1 [Dicyclomine hydrochloride] (20 µM) | 0.991 (inactive)
25 | CC[C@H]1OC(=O)[C@H](C)[C@@H](O[C@H]2C[C@@](C)(OC)[C@@H](O)[C@H](C)O2)[C@H](C)[C@@H](O[C@@H]2O[C@H](C)C[C@H](N(C)C)[C@H]2O)[C@](C)(O)C[C@@H](C)C(=O)[C@H](C)[C@@H](O)[C@]1(C)O [Erythromycin] (20 µM) | 0.0554 (active)
26 | NC(=O)NS(=O)(=O)c1ccc(N)cc1 [Sulfacarbamide] (20 µM) | 0.967 (inactive)
27 | O=c1[nH]cc(F)c(=O)[nH]1 [5-fluorouracil] (20 µM) | 0.767 (inactive)
28 | NC(=O)N/N=C/c1ccc([N+](=O)[O-])o1 [Nitrofural] (20 µM) | 0.906 (inactive)
29 | COC(=O)C1=C(C)NC(C)=C(C(=O)OC2CCCN(Cc3ccccc3)C2)C1c1cccc([N+](=O)[O-])c1 (stereo not given) [Benidipine hydrochloride] (20 µM) | 0.912 (inactive)
30 | CCNC(=O)CCC/C=C\C[C@@H]1[C@@H](/C=C/[C@@H](O)CCc2ccccc2)[C@H](O)C[C@@H]1O [Bimatoprost] (20 µM) | 1.02 (inactive)
